# Laboratory results as given in PubChem BioAssay (EPA / NIEHS).
# Calls of active or inactive are those of the source. Rule for the calls: active = hit-call score of the fitted dose curve at least 0.9, where 1 is the maximum; inactive = score below 0.9.
# What was measured:
# Details in all cases: mRNA level, 48 h; actives raise or lower the signal
# [1] = read-out: Cytochrome P450 (CYP2B6), CYP2B6 (gene 1555); assay: LTEA_HepaRG_CYP2B6: Life Technologies and Expression Analysis (LTEA) Assay for Cytochrome P450 (CYP2B6) using HepaRG (AID 2283481)
# Outline: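 Differentiated human HepaRG cells in serum-free induction medium, dosed in duplicate for 48 h over 8 half-log concentrations topping at 100 uM (0.5% DMSO). CYP2B6 mRNA measured by TaqMan qRT-PCR, normalized to ACTB, GAPDH, POLR2A; bidirectional fit versus DMSO.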
# [2] = read-out: Cytochrome P450 2C19 (Homo sapiens) (UniProt P33261); assay: LTEA_HepaRG_CYP2C19: Life Technologies and Expression Analysis (LTEA) Assay for CYP2C19 using HepaRG (AID 2283482)
# Outline: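 Differentiated HepaRG cells in serum-free induction medium exposed 48 h in duplicate, 8 concentrations from 100 uM by half-log steps in 0.5% DMSO. CYP2C19 mRNA measured by TaqMan qRT-PCR, normalized to ACTB, GAPDH, POLR2A. Bidirectional fit versus DMSO.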
# [3] = read-out: CYP2C8 (gene 1558); assay: LTEA_HepaRG_CYP2C8: Life Technologies and Expression Analysis (LTEA) Assay for CYP2C8 using HepaRG (AID 2283483)
# Outline: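 Differentiated HepaRG cells in serum-free induction medium exposed 48 h in duplicate to 8 half-log concentrations from 100 uM in 0.5% DMSO. CYP2C8 mRNA by qRT-PCR normalized to ACTB, GAPDH, POLR2A; bidirectional fit versus DMSO.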
# [4] = read-out: CYP2C9 (gene 1559); assay: LTEA_HepaRG_CYP2C9: Life Technologies and Expression Analysis (LTEA) Assay for CYP2C9 using HepaRG (AID 2283484)
# Outline: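 Differentiated human HepaRG cells in serum-free induction medium were exposed 48 h to chemicals in 8-point half-log series from 100 uM (0.5% DMSO), in duplicate. CYP2C9 mRNA was measured by qRT-PCR, normalized to ACTB/GAPDH/POLR2A, with bidirectional fitting versus DMSO.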
# [5] = read-out: CYP2E1 (gene 1571); assay: LTEA_HepaRG_CYP2E1: Life Technologies and Expression Analysis (LTEA) Assay for CYP2E1 using HepaRG (AID 2283485)
# Outline: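 HepaRG cells in serum-free induction medium exposed 48 h to test chemicals, 8 half-log concentrations up to 100 uM in 0.5% DMSO, duplicate. CYP2E1 mRNA by qRT-PCR, normalized to ACTB, GAPDH, POLR2A; bidirectional fit versus DMSO.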
# [6] = read-out: CYP4A11 (gene 1579); assay: LTEA_HepaRG_CYP4A11: Life Technologies and Expression Analysis (LTEA) Assay for CYP4A11 using HepaRG (AID 2283486)
# Outline: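 Differentiated HepaRG cells, 48 h after plating, exposed in duplicate for 48 h to 8 half-log concentrations up to 100 uM in 0.5% DMSO in serum-free induction medium. CYP4A11 mRNA measured by TaqMan qRT-PCR, normalized to ACTB, GAPDH and POLR2A.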
# [7] = read-out: Cytochrome P450 3A4 (Homo sapiens) (UniProt P08684); assay: LTEA_HepaRG_CYP3A4: Life Technologies and Expression Analysis (LTEA) Assay for CYP3A4 using HepaRG (AID 2283487)
# Outline: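 In a human hepatic line (HepaRG), duplicate wells were treated 48 h with up to 100 uM chemical in half-log dilutions. Endpoint: CYP3A4 mRNA induction or loss relative to 0.5% DMSO vehicle, by qRT-PCR.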
# [8] = read-out: DNA damage-inducible transcript 3 (DDIT3), DDIT3 (gene 1649); assay: LTEA_HepaRG_DDIT3: Life Technologies and Expression Analysis (LTEA) Assay for DNA damage-inducible transcript 3 (DDIT3) using HepaRG (AID 2283488)
# Outline: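 Differentiated human HepaRG cells in serum-free induction medium were exposed in duplicate for 48 h to 8 concentrations (top 100 uM, half-log steps, 0.5% DMSO). DDIT3 mRNA measured by TaqMan qRT-PCR, normalized to ACTB/GAPDH/POLR2A; bidirectional fit versus DMSO.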
# [9] = read-out: Pro-epidermal growth factor (Homo sapiens) (UniProt P01133); assay: LTEA_HepaRG_EGF: Life Technologies and Expression Analysis (LTEA) Assay for Epidermal growth factor (EGF) using HepaRG (AID 2283489)
# Outline: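 HepaRG cells (~100,000/well, 48 h pre-culture) exposed in duplicate for 48 h in serum-free induction medium to 8 half-log concentrations up to 100 uM in 0.5% DMSO. EGF mRNA by qRT-PCR, normalized to ACTB/GAPDH/POLR2A; bidirectional fit versus DMSO.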
# [10] = read-out: Early growth response protein 1 (EGR1) transcription factor, EGR1 (gene 1958); assay: LTEA_HepaRG_EGR1: Life Technologies and Expression Analysis (LTEA) Assay for Early growth response protein 1 (EGR1) transcription factor using HepaRG (AID 2283490)
# Outline: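 Differentiated HepaRG cells in serum-free induction medium exposed 48 hours, duplicate, to 8 half-log concentrations up to 100 uM in 0.5% DMSO. EGR1 mRNA measured by TaqMan qRT-PCR, normalized to ACTB, GAPDH, POLR2A; bidirectional fit versus DMSO.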
# [11] = read-out: Ezrin (EZR), EZR (gene 7430); assay: LTEA_HepaRG_EZR: Life Technologies and Expression Analysis (LTEA) Assay for Ezrin (EZR) using HepaRG (AID 2283491)
# Outline: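 Gain or loss of EZR mRNA is scored relative to 0.5% DMSO in human HepaRG cultures treated 48 h with test chemicals in duplicate, eight half-log concentrations from 100 uM.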
# [12] = read-out: Cytochrome P450 3A7 (Homo sapiens) (UniProt P24462); assay: LTEA_HepaRG_CYP3A7: Life Technologies and Expression Analysis (LTEA) Assay for CYP3A7 using HepaRG (AID 2283492)
# Outline: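 Differentiated HepaRG cells in serum-free induction medium exposed 48 h in duplicate to 8-point half-log series from 100 uM top in 0.5% DMSO. CYP3A7 mRNA by qRT-PCR, normalized to ACTB/GAPDH/POLR2A, bidirectional fit versus DMSO.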
# [13] = read-out: CYP3A5 (gene 1577); assay: LTEA_HepaRG_CYP3A5: Life Technologies and Expression Analysis (LTEA) Assay for CYP3A5 using HepaRG (AID 2283493)
# Outline: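 Differentiated HepaRG cells in serum-free induction medium were dosed 48 h with test chemicals (8-point half-log series, top 100 uM, 0.5% DMSO, duplicate). CYP3A5 mRNA measured by qRT-PCR, normalized to ACTB, GAPDH, POLR2A; bidirectional fit versus DMSO.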
# [14] = read-out: Fatty Acid-Binding Protein 1 (FABP1), FABP1 (gene 2168); assay: LTEA_HepaRG_FABP1: Life Technologies and Expression Analysis (LTEA) Assay for Fatty Acid-Binding Protein 1 (FABP1) using HepaRG (AID 2283494)
# Outline: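 Differentiated human HepaRG cells exposed 48 h in serum-free induction medium to eight half-log concentrations up to 100 uM (0.5% DMSO), duplicate. FABP1 mRNA by qRT-PCR, normalised to ACTB, GAPDH, POLR2A; bidirectional fitting against DMSO.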
# [15] = read-out: Cytochrome P450 4A22 (Homo sapiens) (UniProt Q5TCH4); assay: LTEA_HepaRG_CYP4A22: Life Technologies and Expression Analysis (LTEA) Assay for Cytochrome P450 4A22 (CYP4A22) using HepaRG (AID 2283495)
# Outline: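 Differentiated HepaRG cells in serum-free induction medium exposed 48 h in duplicate to eight half-log concentrations up to 100 uM in 0.5% DMSO. CYP4A22 mRNA quantified by TaqMan qRT-PCR, normalized to ACTB, GAPDH and POLR2A; bidirectional fit versus DMSO.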
# [16] = read-out: Cytochrome P450 7A1 (Homo sapiens) (UniProt P22680); assay: LTEA_HepaRG_CYP7A1: Life Technologies and Expression Analysis (LTEA) Assay for Cytochrome P450 7A1 (CYP7A1) using HepaRG (AID 2283496)
# Outline: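 Gene expression endpoint in human HepaRG liver cells treated for 48 h with test chemicals (up to 100 uM, 0.5% DMSO). Values come from bidirectional concentration-response fitting versus DMSO.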
# [17] = read-out: Glutathione S-Transferase (GSTA2), GSTA2 (gene 2939); assay: LTEA_HepaRG_GSTA2: Life Technologies and Expression Analysis (LTEA) Assay for Glutathione S-Transferase (GSTA2) using HepaRG (AID 2283497)
# Outline: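 Differentiated human HepaRG cells were exposed in duplicate for 48 h in serum-free induction medium, 8 points from 100 uM top in half-log steps, 0.5% DMSO. GSTA2 mRNA was measured by TaqMan qRT-PCR, normalized to ACTB, GAPDH and POLR2A; bidirectional fit versus DMSO.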
# [18] = read-out: Glutamate-cysteine ligase catalytic (GCLC), GCLC (gene 2729); assay: LTEA_HepaRG_GCLC: Life Technologies and Expression Analysis (LTEA) Assay for Glutamate-cysteine ligase catalytic (GCLC) using HepaRG (AID 2283498)
# Outline: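 Differentiated HepaRG cells exposed 48 h in serum-free induction medium, eight-point half-log series topping at 100 uM in 0.5% DMSO, duplicates. GCLC mRNA by qRT-PCR normalized to ACTB, GAPDH and POLR2A, fitted bidirectionally versus DMSO.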
# [19] = read-out: growth arrest and DNA damage 45 (GADD45G), GADD45G (gene 10912); assay: LTEA_HepaRG_GADD45G: Life Technologies and Expression Analysis (LTEA) Assay for growth arrest and DNA damage 45 (GADD45G) using HepaRG (AID 2283499)
# Outline: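 Differentiated human HepaRG cells, 48 h post-plating, exposed 48 h in serum-free induction medium to 8 half-log concentrations (top 100 uM, 0.5% DMSO) in duplicate. GADD45G mRNA measured by Fluidigm TaqMan qRT-PCR, normalized to ACTB, GAPDH, POLR2A; bidirectional fit versus DMSO.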
# [20] = read-out: Glutamate-cysteine ligase regulatory (GCLM), GCLM (gene 2730); assay: LTEA_HepaRG_GCLM: Life Technologies and Expression Analysis (LTEA) Assay for Glutamate-cysteine ligase regulatory (GCLM) using HepaRG (AID 2283500)
# Outline: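 Differentiated human HepaRG cells exposed 48 h in serum-free induction medium to 8-point half-log concentrations (top 100 uM, 0.5% DMSO), in duplicate. GCLM mRNA quantified by qRT-PCR, normalized to ACTB, GAPDH, POLR2A; bidirectional fitting versus DMSO.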
# Sequence of Cytochrome P450 3A4 (Homo sapiens) (P08684 whole entry, looked up): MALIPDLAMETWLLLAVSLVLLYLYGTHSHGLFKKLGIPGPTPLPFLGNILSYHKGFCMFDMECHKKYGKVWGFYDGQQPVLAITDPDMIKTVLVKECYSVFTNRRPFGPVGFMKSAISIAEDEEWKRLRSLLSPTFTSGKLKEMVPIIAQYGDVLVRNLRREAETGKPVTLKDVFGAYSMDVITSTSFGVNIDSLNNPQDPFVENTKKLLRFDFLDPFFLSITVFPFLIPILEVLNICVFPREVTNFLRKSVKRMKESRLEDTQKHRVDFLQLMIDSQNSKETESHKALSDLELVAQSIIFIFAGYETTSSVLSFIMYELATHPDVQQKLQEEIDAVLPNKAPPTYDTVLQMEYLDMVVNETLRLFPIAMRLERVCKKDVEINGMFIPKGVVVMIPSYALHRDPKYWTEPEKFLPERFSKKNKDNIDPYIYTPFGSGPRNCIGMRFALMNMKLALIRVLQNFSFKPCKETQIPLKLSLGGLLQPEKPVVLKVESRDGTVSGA
# Sequence of Cytochrome P450 2C19 (Homo sapiens) (P33261 whole entry, looked up): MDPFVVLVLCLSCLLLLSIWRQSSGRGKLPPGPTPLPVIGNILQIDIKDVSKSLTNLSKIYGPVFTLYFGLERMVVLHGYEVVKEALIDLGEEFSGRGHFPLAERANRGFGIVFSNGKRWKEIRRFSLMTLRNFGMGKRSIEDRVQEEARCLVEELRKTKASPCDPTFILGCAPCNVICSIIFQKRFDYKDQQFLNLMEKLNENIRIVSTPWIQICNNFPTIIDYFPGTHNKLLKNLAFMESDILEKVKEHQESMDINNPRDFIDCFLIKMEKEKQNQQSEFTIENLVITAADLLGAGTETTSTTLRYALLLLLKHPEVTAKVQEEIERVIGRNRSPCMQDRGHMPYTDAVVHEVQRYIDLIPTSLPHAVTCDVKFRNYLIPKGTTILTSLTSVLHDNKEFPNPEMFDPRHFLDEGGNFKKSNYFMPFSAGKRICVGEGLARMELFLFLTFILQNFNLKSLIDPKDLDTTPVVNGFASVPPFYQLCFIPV
# Sequence of Cytochrome P450 3A7 (Homo sapiens) (P24462 whole entry, looked up): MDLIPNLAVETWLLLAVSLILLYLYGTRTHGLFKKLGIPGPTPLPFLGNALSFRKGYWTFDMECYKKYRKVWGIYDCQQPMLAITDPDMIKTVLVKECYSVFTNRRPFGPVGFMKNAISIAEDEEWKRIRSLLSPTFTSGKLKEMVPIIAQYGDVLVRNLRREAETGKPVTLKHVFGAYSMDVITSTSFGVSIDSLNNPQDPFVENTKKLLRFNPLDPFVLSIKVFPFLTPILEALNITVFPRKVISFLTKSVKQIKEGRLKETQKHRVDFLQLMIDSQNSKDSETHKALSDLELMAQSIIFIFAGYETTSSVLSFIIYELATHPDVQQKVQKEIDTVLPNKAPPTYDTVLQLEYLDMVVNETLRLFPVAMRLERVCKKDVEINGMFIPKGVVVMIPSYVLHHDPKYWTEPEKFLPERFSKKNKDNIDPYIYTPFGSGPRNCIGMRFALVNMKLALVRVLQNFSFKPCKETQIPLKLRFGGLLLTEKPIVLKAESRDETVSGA
structure (smiles),measurement,setting,value
N#CC(CCc1ccc(Cl)cc1)(Cn1cncn1)c1ccccc1 (stereo not given),AC50,[1],50 µM (active)
same,AC50,[2],76.1 µM (active)
same,AC50,[3],73.7 µM (active)
same,AC50,[4],59.8 µM (active)
same,AC50,[5],27.3 µM (active)
same,AC50,[6],38.8 µM (active)
same,AC50,[7],85.9 µM (active)
same,AC50,[8],34.8 µM (active)
same,outcome,[9],inactive
same,AC50,[10],79.3 µM (active)
same,AC50,[11],50 µM (active)
same,AC50,[12],11.7 µM (active)
same,outcome,[13],inactive
same,AC50,[14],79.4 µM (active)
same,AC50,[15],40.4 µM (active)
same,AC50,[16],75.3 µM (active)
same,AC50,[17],68 µM (active)
same,outcome,[18],inactive
same,AC50,[19],40 µM (active)
same,AC50,[20],67.3 µM (active)
CCOC(=O)C(Cl)Cc1cc(-n2nc(C)n(C(F)F)c2=O)c(F)cc1Cl (stereo not given),AC50,[1],50 µM (active)
same,AC50,[2],41.1 µM (active)
same,AC50,[3],23.3 µM (active)
same,AC50,[4],25.5 µM (active)
same,outcome,[5],inactive
same,outcome,[6],inactive
same,AC50,[7],18.7 µM (active)
same,outcome,[8],inactive
same,outcome,[9],inactive
same,outcome,[10],inactive
same,outcome,[11],inactive
same,AC50,[12],34.3 µM (active)
same,outcome,[13],inactive
same,outcome,[14],inactive
same,outcome,[15],inactive
same,outcome,[16],inactive
same,outcome,[17],inactive
same,outcome,[18],inactive
same,outcome,[19],inactive
same,outcome,[20],inactive
CCNc1nc(Cl)nc(NCC)n1,AC50,[1],11.3 µM (active)
same,outcome,[2],inactive
same,outcome,[3],inactive
same,outcome,[4],inactive
same,outcome,[5],inactive
same,outcome,[6],inactive
same,outcome,[7],inactive
same,outcome,[8],inactive
same,outcome,[9],inactive
same,outcome,[10],inactive
same,outcome,[11],inactive
same,outcome,[12],inactive
same,outcome,[13],inactive
same,outcome,[14],inactive
same,outcome,[15],inactive
same,outcome,[16],inactive
same,outcome,[17],inactive
same,outcome,[18],inactive
same,outcome,[19],inactive
same,outcome,[20],inactive
